Most compounds without a hit are left out; they make up all but 9% or so of the library.
12-LOX inh = blocks human arachidonate 12S-lipoxygenase; P18054; purified 12hLO, xylenol orange hydroperoxide absorbance; Potency, µM (titrated, usually from 108 µM), inactives show top-dose activity change, negative = inhibition, usual class: inhibitors; actives 1.1% (n = 580,000); AID 1671190; further: on the % scale 0 is the no-effect control and ±100 the full control effect
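Purified human 12hLO (150 nM final) in 25 mM Hepes, 0.01% Triton X-100, pH 7.0 was preincubated 15 min at room temperature with compound. Then 40 uM arachidonic acid was added, 30 min. Hydroperoxide was read by Fe-XO absorbance ratio 573/405 nm.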
HP1b chromo inh = HP1-beta chromodomain-methylated histone interaction inhibition; P83916; AlphaScreen HP1-beta / biotin-H3K9me3 peptide binding; Potency, µM (titrated, usually from 114 µM), for inactives: at the top dose activity change, negative = inhibition, actives largely listed as inhibitors; actives 0.56% (n = 390,000); AID 540317; further: nearly all actives have a fitted effect of over 70% in size
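HP1-beta protein (50 nM final) preincubated 30 min at room temperature with biotinylated H3(1-18)K9me3 peptide (50 nM) in PBS pH 7.4, 0.01% Tween-20, then compound added for 30 min. AlphaScreen streptavidin donor/nickel chelate acceptor beads (10 ug/mL final), 30 min dark, luminescence read.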
PLK1 PBD block = PLK1 (human) polo-box domain binding inhibition | P53350 | Plk1 PBD binding of FITC phosphopeptide, fluorescence polarization | Potency, µM, for inactives: max response, negative = inhibition, actives largely listed as inhibitors | actives 2.8% (n = 360,000) | AID 720504; further: series mostly up to about 57 µM; on the % scale 0 is the no-effect control and ±100 the full control effect; nearly all actives have a fitted effect of over 65% in size
BAZ2B block = inhibitors of human BAZ2B bromodomain. Q9UIF8. AlphaScreen BAZ2B-H3K14Ac peptide displacement. actives 4.4% (n = 360,000). Potency, µM (series often up to 114 µM), for the others: at the highest dose activity change, negative = inhibition, usual class: inhibitors. AID 504333; further: on the % scale 0 is the no-effect control and ±100 the full control effect; nearly all actives have a fitted effect of over 60% in size
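Complex of BAZ2B and biotin-H3K14Ac (50 nM apiece) forms over 30 min at RT, then faces library compounds up to 110 uM for another 30 min; AlphaScreen beads added, 20 min dark incubation, luminescence read.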
JMJD2A Tudor = blocks the human JMJD2A Tudor domain; AlphaScreen JMJD2A-Tudor / H3K4me3 peptide binding; AID 504339; actives 4.4% (n = 390,000); O75164; Potency, µM (highest dose often 114 µM), for inactives: at the top dose activity change, negative = inhibition, usual class: inhibitors; further: on the % scale 0 is the no-effect control and ±100 the full control effect; nearly all actives have a fitted effect of over 50% in size
G9a inh = blocks human histone lysine methyltransferase G9a | G9a H3K9 monomethylation, AlphaScreen, 2 h | actives 8.8% (n = 350,000) | Potency, µM (doses to about 102 µM), inactives show at the highest dose activity, negative = inhibition, most hits filed as inhibitors; further: on the % scale 0 is the no-effect control and ±100 the full control effect; nearly all actives have a fitted effect of over 75% in size
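Readings reflect AlphaScreen signal from monomethyl-H3K9 antibody detection. HMT at 20 nM; substrate b-H3K9 500 nM; cofactor SAM 20 uM; 2 h RT reaction; compounds tested as titrations in qHTS with 15 min preincubation.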
* hit, by the source's call; ? = inconclusive; . = no result shown; [ ] = another dose, or the depositor's remark. The call rests on the fitted dose curve; in most records, active means well fitted curve in the direction sought with a large enough effect; inconclusive means small, poorly fitted or top-dose-only effect, or another doubt; inactive means no such curve, though single readings can be large; an effect the other way counts as inactive or inconclusive. Potency means the concentration at half of the fitted maximal effect.

SMILES	12-LOX inh	HP1b chromo inh	PLK1 PBD block	BAZ2B block	JMJD2A Tudor	G9a inh
COC(=O)C(=O)/C=C(\O)c1c(C)cc(C)cc1C	111%	8%	-6%	79µM*	?	18µM*
COc1ccc(CCN(C(=O)C(F)(F)F)C(C(=O)NC2CCCCC2)c2cccs2)cc1 (configuration not stated)	-8%	37%	-1%	8%	-2%	20%[59 µM]
Cc1ccc(-n2c(C)nc3oc4ccccc4c(=O)c3c2=O)cc1	-20%	-25%	-28%	45µM*	50µM*	56µM*
O=C1C=C(c2ccccc2)CC(c2cccs2)C1n1cnc([N+](=O)[O-])c1 (configuration not stated)	?	?	-14%	-36%	-13%	45µM*
COC(=O)c1cc2n3ccccc3c(C)c(-c3ccccc3)c-2c1C(=O)OC	?	?	-26%	45µM*	?	45µM*
N#CC(=C=[N-])C1=C(C#N)C(c2ccccc2F)C([n+]2ccccc2)C(O)(C2CC2)N1 (configuration not stated)	19%	5%	-7%	?	-34%	?
CC(Oc1ccc(Cl)cc1)C(=O)Nc1ccc(S(=O)(=O)Nc2nccs2)cc1 (configuration not stated)	-7%	-4%	-10%	-19%	-18%	-2%[59 µM]
C/C(=N/NC(=O)c1sc(NS(=O)(=O)c2ccccc2)nc1C)c1sc(N)nc1C	?	10%	-3%	?	?	50µM*
Cc1ccc(N2C(=O)C3C(c4ccccc4)N4CCCN4C3(C)C2=O)cc1 (configuration not stated)	-20%	43%	-26%	-8%	-5%	7.9µM*
Cc1cc(C(C)(C)C)cc(C)c1COC(=O)c1nn(C)c(=O)c2ccccc12	0%	.	.	.	.	.
COCCNc1nnc(SCC(=O)Nc2cc(-c3ccccc3)nn2-c2ccccc2)s1	-1%	15%	0%	-38%	-36%	79µM*
CCOc1ccc(S(=O)(=O)Nc2cccc(C(=O)N3CCN(c4ccc(OC)cc4)CC3)c2)cc1	-24%	-12%	-12%	?	?	11µM*
Cc1cc(C)cc(C(=O)N2CCC(OC3CCN(C)CC3)CC2)c1	18%	.	.	.	.	.
Cc1cc(C)c2cc(C#N)c(NCCNC(=O)c3ccccc3)nc2c1	?	.	-2%	.	.	.
Cc1ccc(CNc2nc3c([nH]2)c(=O)n(C)c(=O)n3C)cc1	-2%	12%	-3%	6%	-12%	45µM*
CCCCCCNc1ccc(C(=O)OCC)cc1	?	.	4%	.	.	.
CC1(C)CC(=O)C(C=Nc2ccc(C(=O)c3ccccc3)cc2N=CC2=C(O)CC(C)(C)CC2=O)=C(O)C1	?	32%	-16%	?	-34%	40µM*
O=C(c1ccco1)N1CCCN(C(=O)c2ccco2)CC1	-22%	-20%	19µM*	2%	?	-5%[59 µM]
COc1ccc(OC)c(N=C2C(=O)Nc3ccccc32)c1	-21%	0%	-4%	?	-31%	?
CCCCCC(/C=N/Nc1ccc(S(=O)(=O)N2CCOCC2)cc1[N+](=O)[O-])=C\c1ccccc1	-3%	?	-1%	?	?	11µM*
COc1ccc(C)cc1N=Nc1ccc(O)c2ncccc12	?	7.9µM*	2%	18µM*	8.9µM*	10µM*
COc1cc2c(cc1NC(=O)C(Cl)Cl)-c1ccc(NC(=O)C(Cl)Cl)cc1C2	?	?	2%	.	?	.
Cn1cccc1C(=O)OCc1cc(Cl)cc2c1OCOC2	?	-6%	-9%	-34%	?	?
CC(=O)Nc1sc(C)c(C)c1C(=O)OCC(=O)Nc1ccccc1	6%	30%	-8%	-2%	-10%	3%[59 µM]
O=C(O)CSC1CC(=O)N(c2cccc(Cl)c2)C1=O (configuration not stated)	-1%	21%	-13%	17%	-26%	-15%[59 µM]
SMILES	12-LOX inh	HP1b chromo inh	PLK1 PBD block	BAZ2B block	JMJD2A Tudor	G9a inh
Cc1ccc(CN2C(=O)C3CCCN3c3ccc(C#N)cc32)cc1 (configuration not stated)	.	.	.	-18%	.	20µM*
CCCCc1ccc(NC(=O)CN2C(=O)NC3(CCCCC3)C2=O)cc1	2%	.	.	.	.	.
CCN(CC)C(=O)c1sc2nc(-c3cccs3)cc(-c3cccs3)c2c1N	40µM*	90%	69%	7%	1%	32µM*
Cc1c(NC(=O)C2CC(c3cccc(Br)c3)=NO2)c(=O)n(-c2ccccc2)n1C (configuration not stated)	-4%	14%	6%	-19%	2%	-4%
O=C(NCc1ccccc1)C1(Oc2ccc(Cl)cc2)CCNCC1	11%	.	.	.	.	.
CCCN1CCC(=NNc2ccc(S(=O)(=O)N3CCOCC3)cc2[N+](=O)[O-])CC1	3%	-32%	-14%	16%	?	11%[59 µM]
O=C(c1ccccc1)c1ccc(O)c(O)c1O	?	?	0%	.	25µM*	.
O=C(CNCc1ccc(Cl)cc1)NCc1ccco1	-27%	?	-7%	50µM*	79µM*	5.6µM*
O=C(c1ccccc1)c1nc2c(n1O)CCCCC2	-18%	15%	-4%	79µM*	-13%	56µM*
COc1ccc(OCCSC2=NCC(C)(C)CN2)cc1	35µM*	.	.	.	.	.
Cc1ccc(S(=O)(=O)Nc2ccccc2O)cc1	-22%	.	-6%	.	.	.
COc1ccc(CN2CCc3cc(OC)c(OC)cc3C2)cc1O	?	?	3%	?	45µM*	-138%[59 µM]
CCOc1cc(CNc2ccc3c(c2)OCCO3)cc(Br)c1OCC	-13%	-76%	1%	25µM*	45µM*	.
NC(=O)c1cccc2c1-c1ccccc1/C2=N/NC(N)=S	?	2%	-20%	?	-30%	45µM*
Cc1cc(=O)[nH]c(N/N=C2/CCCC/C2=C\c2ccccc2)n1	0%	-3%	?	3%	-4%[11.4 µM]	45µM*
